# Bioassay records from PubChem BioAssay.
# Shown are actives, neighbours in structure and some others; about 7.3% of the full set was active somewhere.
# Rab9 promoter act: qHTS Assay for Rab9 Promoter Activators; Huh7 Rab9 promoter-luciferase reporter, luminescence, 24 h; Potency, µM (top dose mostly 9.22 µM), without a hit: top-dose activation, negative = inhibition, hits mostly activators; 320,000 compounds, 2.8% hits; AID 485297, 2010; note: % of control where 0% means no effect; nearly all actives have a fitted effect of over 60% in size
#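 Huh7 cells stably carrying Rab9 promoter–luciferase reporter, plated 1500 cells/well, compound added after 2 h and incubated 24 h at 37 °C; luciferase luminescence then read after 10 min with detection reagent.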
# SMN2 splice enh: qHTS Assay for Enhancers of SMN2 Splice Variant Expression; Potency, µM (doses to about 46.1 µM), for the others: at the highest dose activity change, positive = activation, most hits filed as activators; HEK293 SMN2-luciferase splicing reporter, luminescence, 30-36 h; 210,000 compounds, 2.8% hits; note: % of control where 0% means no effect; nearly all actives have a fitted effect of over 55% in size
#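 HEK293 cells carry an SMN2 […]–luciferase reporter in which exon 7 inclusion puts luciferase in frame. Cells were plated 10-12 h before compound addition, then incubated 30-36 h at 37C. ONE-Glo luminescence was read; sodium butyrate at 4.5 mM final served as control.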
# KinaseGlo FLuc: Counterscreen for Luciferase (Kinase-Glo TM) Inhibition; Luciferin 4-monooxygenase (Photuris pensylvanica), Q27757; Kinase-Glo luciferase, ATP luminescence, 8 min; Potency, µM (top dose mostly 38.3 µM), for the others: at the highest dose activity change, negative = inhibition, actives largely listed as inhibitors; 200,000 compounds, 0.28% hits; note: % is set by controls: 0 for no effect and ±100 for the full control effect; nearly all actives have a fitted effect of over 60% in size
#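 Light output from Kinase-Glo luciferase with luciferin and 10 uM ATP in 50 mM imidazole pH 7.2, KCl, MgCl2, Tween 20, BSA; compound pin-delivered, 8-min ambient incubation, then luminescence read.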
# NPC1 promoter act: qHTS Assay for NPC1 Promoter Activators. 320,000 compounds, 2.4% hits. Potency, µM (titrated, usually from 9.22 µM), inactives show at the top dose activation, actives largely listed as activators. Huh7 NPC1 promoter luciferase reporter, 24 h. AID 485313, 2010; note: % of control where 0% means no effect; nearly all actives have a fitted effect of over 60% in size
#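 In 1536-well qHTS, Huh7 cells harboring an NPC1 promoter–luciferase construct received compound for 24 h; activation was quantified by luminescence following luciferase reagent addition.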
# FLuc counter: qHTS profiling assay for firefly luciferase inhibitor/activator using purifed enzyme and Km concentrations of substrates (counterscreen for miR-21 project); purified FLuc, Km substrates, luminescence inhibition; Potency, µM (titrated, usually from 57.5 µM), inactives show at the highest dose activity change, negative = inhibition, actives largely listed as inhibitors; 360,000 compounds, 6.9% hits;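 note: plate controls were vehicle for no effect and reference inhibitor for full effect; nearly all actives have a fitted effect of over 55% in size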
# Target sequence (P08659 whole entry, looked up): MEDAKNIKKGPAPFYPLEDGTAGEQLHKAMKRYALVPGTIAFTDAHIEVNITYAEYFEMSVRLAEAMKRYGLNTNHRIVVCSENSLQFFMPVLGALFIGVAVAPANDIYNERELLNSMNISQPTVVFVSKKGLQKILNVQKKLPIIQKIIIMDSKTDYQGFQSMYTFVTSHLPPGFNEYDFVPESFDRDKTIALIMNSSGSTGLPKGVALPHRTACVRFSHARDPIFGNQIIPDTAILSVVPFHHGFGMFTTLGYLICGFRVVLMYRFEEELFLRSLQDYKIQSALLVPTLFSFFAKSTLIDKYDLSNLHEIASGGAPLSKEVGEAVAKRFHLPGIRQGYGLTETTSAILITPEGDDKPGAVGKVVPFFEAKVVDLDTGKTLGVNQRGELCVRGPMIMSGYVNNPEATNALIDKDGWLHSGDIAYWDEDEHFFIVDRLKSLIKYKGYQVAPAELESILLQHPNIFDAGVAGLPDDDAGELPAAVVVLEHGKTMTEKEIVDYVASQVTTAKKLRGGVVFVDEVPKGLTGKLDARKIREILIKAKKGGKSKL
#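 Purified P. pyralis luciferase (10nM final) with 10uM D-luciferin and 10uM ATP (Km levels) in 50mM Tris acetate pH 7.5, 10mM Mg acetate, 0.01% Tween-20, 0.05% BSA; qHTS 6-point titration, ~60 µM downward; luminescence read.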
# ELG1 genotox: qHTS screen for small molecules that induce genotoxicity in human embryonic kidney (HEK293T) cells expressing luciferase-tagged ELG1; Potency, µM (series often up to 46 µM), inactives show at the highest dose activity change, positive = activation, hits mostly activators; HEK293T ELG1-luciferase reporter, luminescence, 16 h; 330,000 compounds, 1.3% hits; note: % of control where 0% means no effect; nearly all actives have a fitted effect of over 60% in size
#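 After overnight (16 hr) compound treatment at 37 °C, ELG1-luciferase HEK293T cells were lysed with ONE-Glo; luminescence quantified 30 min later at room temperature.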
# Numbers without * were called inactive; ? = inconclusive; . = not tested or not shown; [ ] = dose if it differs, or a comment. Calls come from the whole dose curve; as a rule, active = well fitted curve in the direction sought with a large enough effect; inconclusive = small, poorly fitted or top-dose-only effect, or another doubt; inactive = no such curve, though single readings can be large; an effect the other way counts as inactive or inconclusive. Potency is the fitted concentration of half-maximal effect.
SMILES,Rab9 promoter act,SMN2 splice enh,KinaseGlo FLuc,NPC1 promoter act,FLuc counter,ELG1 genotox
O=C1c2oc3ccccc3c(=O)c2C(c2ccccc2F)N1Cc1ccc2c(c1)OCO2 (configuration not stated),.,-2%,.,.,1%,.
Cn1cc(/C=C2\SC(=S)N(NC(=O)c3ccccc3Cl)C2=O)c2ccccc21,2%,1%,-2%,-1%,27µM*,1%
COc1ccccc1NS(=O)(=O)c1cccc(NC(=O)c2cc3ccccc3oc2=O)c1,3.2µM*,14µM*,-17%,2.5µM*,11µM*,23µM*
C[C@H](CCC(=O)NCC(=O)O)C1CC[C@H]2C3CC[C@@H]4C[C@H](O)CC[C@]4(C)C3C[C@H](O)[C@]12C (some centres not stated),.,3%,.,.,.,.
Cc1ccc(Cn2ncc3c(NCCN(C)C)ncnc32)cc1,-2%,.,.,-4%,3%,1%
Cc1cc(C)n(CCc2nc(-c3cc4ccccc4o3)cs2)n1,21%,-36%,1%,20%,17µM*,10%
CCOC(=O)COc1ccccc1/C=N\NC(=O)c1cc2c(ccc3ccccc32)o1,0%,.,.,-4%,24µM*,-1%
Cc1ccsc1C=C1C(=O)c2ccccc2C1=O,?,9%,?,?,1.3µM*,2%
Cc1ccn2c(C(=O)N/N=C/c3ccc(CNC(=O)C(=O)Nc4ccc(C)c(C)c4)o3)c(C)nc2c1,-1%,28%,1%,1%,6.7µM*,0%
COc1ccc(NC(=O)Cn2c(=O)n(-c3ccc(Cl)cc3)c(=O)c3c(C)c(C(=O)N(C)C)sc32)cc1Cl,.,.,.,.,3%,.
CC(=O)Nc1cc(CN2CCCCC2)c(O)c2ncccc12,.,-8%[9.22 µM],-4%[7.66 µM],.,.,.
N/C(=N\OC(=O)c1ccc2ccccc2c1)c1ccc(Br)cc1,16%,?,-1%,17%,-19%,-1%
O=C(c1cc(-c2ccccc2)on1)N1CCN(c2ccccc2)CC1,-2%,.,.,1%,24µM*,-5%
O=C(NCCCO)c1cc2c(cn1)[nH]c1ccccc12,?,.,.,28%,17µM*,14%
CCOc1ccc(Nc2c(S(=O)(=O)c3ccc(Cl)cc3)cnc3ccc(OC)cc23)cc1,.,-39%,.,.,1%,.
COc1ccc(Nc2cc(C)c3cc([N+](=O)[O-])ccc3n2)cc1,-6%,.,.,-7%,17µM*,-2%
O=C(/C=C/c1ccco1)Nc1ccccc1C(=O)O,2.8µM*,13µM*,?,2µM*,2.7µM*,10µM*
O=[N+]([O-])c1cccc(/C=C/c2ccccn2)c1,?,.,.,?,13µM*,8%
COc1ccc2c(c1)c(=O)c(C(=O)c1ccc(C)cc1)cn2Cc1ccccc1F,.,-33%,.,.,-10%,.
CCc1ccc2occ(CC(=O)Nc3sc4c(c3C(=O)OC)CCC4)c2c1,.,-16%,.,.,5%,.
Cn1c(SCC(=O)Nc2ccc(N3CCOCC3)cc2)nnc1-c1ccco1,2%,.,.,-4%,17µM*,1%
O/N=C/c1ccccc1OCc1ccccc1Cl,1%,1%,-1%,3%,-5%,2%
N#C/C(=C\c1cccnc1)c1ccc(Br)cc1,1%,.,.,5%,?,2%
CCOC(=O)C1(Cc2cccc(OC)c2)CCN(Cc2cccnc2)CC1,14%,.,-6%,-2%,5.4µM*,?
CCC(C(=O)Nc1nc(C)c(C)s1)c1ccccc1 (configuration not stated),0%,.,.,-2%,?,-5%
SMILES,Rab9 promoter act,SMN2 splice enh,KinaseGlo FLuc,NPC1 promoter act,FLuc counter,ELG1 genotox
CC(=N\NC(=O)c1ccccc1)/C(=N/O)C(=O)Nc1ccccc1,1%,.,.,-6%,-1%,12%
COc1ccc(-c2nn(-c3ccccc3)cc2/C=N/Nc2ccc3ccccc3n2)cc1OC,-19%,-66%,3%,-5%,11µM*,-9%
O=[N+]([O-])c1cc(/C=N/Nc2nc(N3CCCCC3)nc(N3CCCCC3)n2)ccc1O,1%,?,-3%,-2%,15µM*,2%
CC(C)(C)C(=O)Nc1ccccc1C(=O)OCC(=O)c1ccc2c(c1)OCCO2,3%,-29%,-1%,-3%,6.7µM*,-1%
Cc1cc(C)c2c(n1)SCC(=O)N2CC(=O)Nc1cccc(C)c1C,.,12%,.,.,8%,.
O=C(/C=C/c1ccccc1)NNC(=O)c1cccnc1,-2%,-13%,-1%,2%,-5%,-1%
COc1ccc(Br)cc1CNC(=O)CCCn1c(=O)c2cccn2c2ccccc21,.,.,.,.,-7%,.
CCOC(=O)C1CCCCN1C(=O)c1oc2c(Cl)cc(C)cc2c1C (configuration not stated),4%,.,.,2%,12µM*,-1%
COC(=O)[C@@H]1C[C@H]1[C@@H](NC(C)=O)c1ccccc1,.,4%,-2%,.,.,.
COc1ccc(/C=C2\SC(=O)N(CCNC(=O)CCS(=O)(=O)c3ccc(C)cc3)C2=O)cc1,2.8µM*,16µM*,-7%,?,9.5µM*,?
CC1CCC(NC(=O)c2ccc3c(c2)N(Cc2ccccc2F)C(=O)c2ccccc2S3=O)CC1 (configuration not stated),.,25%,.,.,-1%,.
CC(=O)NCCc1nc2cc(NC(=O)c3ccc([N+](=O)[O-])cc3)ccc2n1C,?,.,.,?,15µM*,11%
CCCC1(C(=O)OC)C=C2C(=C(C)C(=O)C2C)CN1 (configuration not stated),.,?,-7%,.,.,.
CCN(c1ccccc1)S(=O)(=O)c1ccc2ccccc2c1,-1%[1.84 µM],.,.,-5%,-3%,-6%
O=C(C1CCN(S(=O)(=O)Cc2ccccc2)CC1)N1CCN(c2ccccc2)CC1,.,.,.,.,1%,.
CCOc1cc(N(CC)CC)ccc1/C=C(/C#N)c1nc2ccccc2[nH]1,?,-47%,3%,5%,9.5µM*,0%
COc1ccccc1N1CCN(C(=O)c2cnn(C(C)(C)C)c2C2CCN(C(=O)OC(C)(C)C)CC2)CC1,.,.,.,.,0%,.
CC(=O)Cc1nsc(NC(=O)c2ccc(-c3ccc(Cl)c(C(F)(F)F)c3)o2)n1,-1%,-6%,-1%,6%,?,-1%
COc1cc(/C(C)=N/Nc2ccc(C(=O)O)cc2)cc(OC)c1OC,?,16µM*,2%,?,?,?
O=C(c1ccc(Cl)cc1)c1cnc(Nc2ccccc2Cl)s1,1.1µM*,22µM*,-10%,1.8µM*,1.5µM*,?
C[C@H](NC(=O)c1cc2c(cn1)[nH]c1ccccc12)C(=O)O,4%,.,.,2%,?,1%
N#Cc1ccsc1NC(=O)COC(=O)c1ccc(NC(N)=O)cc1,?,13µM*,-2%,1.1µM*,5.4µM*,21µM*
Cc1ccc(C(=O)c2cn(Cc3cccc(F)c3)c3nc(C)ccc3c2=O)cc1,.,-14%,.,.,4%,.
COc1cccc(C(=O)Nc2ccc(C(=O)OCc3cc(=O)n4cc(C)sc4n3)cc2)c1,.,.,.,.,-13%,.
